Assay results reported in PubChem BioAssay.
Calls of active or inactive are those of the source.

Key:
[1] = compounds binding Alexa647 anti-His antibody – biochemical, small-molecule microarray, 635 nm fluorescence, artefact control for SMM control protein annotation, primary screen (AID 1128); conditions: higher = more signal;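 also: score merges feature fluorescence with signal-to-noise for each printed compound spot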
[2] = system: Human papillomavirus type 1a E7 protein (residues 1-88); test: HPV1a E7 small-molecule binders, primary screen, biochemical, small-molecule microarray, residues 1-88, 635 nm (AID 1129); conditions: small-molecule microarray binding, fluorescence 635 nm; higher = more signal
[3] = biological target: Focal adhesion kinase 1 (Homo sapiens) (UniProt Q05397); test: PTK2 protein binding on printed compound slides – biochemical, small-molecule microarray, 635/667 nm fluorescence, BSA, DTT, primary screen (AID 1130); conditions: 635 nm fluorescence, higher = more signal;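 also: composite of spot emission at 667 nm and signal to noise over triplicate slides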
Sequence of Focal adhesion kinase 1 (Homo sapiens) (Q05397 whole entry, looked up): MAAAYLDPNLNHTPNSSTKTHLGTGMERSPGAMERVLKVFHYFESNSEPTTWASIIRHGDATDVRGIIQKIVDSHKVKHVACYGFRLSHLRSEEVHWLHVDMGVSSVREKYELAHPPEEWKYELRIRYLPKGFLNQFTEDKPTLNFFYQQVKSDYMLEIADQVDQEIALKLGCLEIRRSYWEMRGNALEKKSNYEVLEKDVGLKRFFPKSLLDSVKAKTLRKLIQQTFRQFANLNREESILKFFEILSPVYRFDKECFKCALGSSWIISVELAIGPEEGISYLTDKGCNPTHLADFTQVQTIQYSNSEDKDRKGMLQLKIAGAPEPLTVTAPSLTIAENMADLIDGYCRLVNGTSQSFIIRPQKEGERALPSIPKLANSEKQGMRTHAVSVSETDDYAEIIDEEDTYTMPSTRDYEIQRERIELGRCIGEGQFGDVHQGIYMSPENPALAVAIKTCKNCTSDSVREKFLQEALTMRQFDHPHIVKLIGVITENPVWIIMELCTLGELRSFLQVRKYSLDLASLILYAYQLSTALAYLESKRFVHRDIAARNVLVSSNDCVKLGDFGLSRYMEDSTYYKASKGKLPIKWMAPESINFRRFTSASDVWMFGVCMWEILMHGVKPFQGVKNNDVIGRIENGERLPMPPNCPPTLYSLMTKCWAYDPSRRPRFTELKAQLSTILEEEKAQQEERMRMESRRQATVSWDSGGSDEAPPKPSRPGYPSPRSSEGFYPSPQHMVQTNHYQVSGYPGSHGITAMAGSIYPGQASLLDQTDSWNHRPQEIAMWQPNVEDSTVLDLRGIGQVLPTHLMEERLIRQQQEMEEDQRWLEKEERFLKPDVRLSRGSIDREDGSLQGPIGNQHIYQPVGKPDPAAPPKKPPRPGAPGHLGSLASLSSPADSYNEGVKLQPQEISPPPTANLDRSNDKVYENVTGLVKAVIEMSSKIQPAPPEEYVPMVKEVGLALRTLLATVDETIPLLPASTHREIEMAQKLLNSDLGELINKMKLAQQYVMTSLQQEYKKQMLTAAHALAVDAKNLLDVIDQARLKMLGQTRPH

[4] = system: Fibrinogen (Alexa647-labelled); test: Alexa647-fibrinogen binding to printed small molecules – biochemical, small-molecule microarray, 635/667 nm fluorescence, artefact control for SMM control-protein annotation, profiling panel (AID 1131); conditions: fibrinogen-A647 binding fluorescence, higher = more signal;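 also: z-score merges 667 nm fluorescence with per-spot signal-to-noise over triplicate slides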
[5] = biological target: Follistatin (Homo sapiens) (UniProt P19883); test: FST protein binding to printed compounds – biochemical, small-molecule microarray, 635/667 nm fluorescence, primary screen (AID 1132); conditions: 635 nm fluorescence, higher = more signal
Sequence of Follistatin (Homo sapiens) (P19883 whole entry, looked up): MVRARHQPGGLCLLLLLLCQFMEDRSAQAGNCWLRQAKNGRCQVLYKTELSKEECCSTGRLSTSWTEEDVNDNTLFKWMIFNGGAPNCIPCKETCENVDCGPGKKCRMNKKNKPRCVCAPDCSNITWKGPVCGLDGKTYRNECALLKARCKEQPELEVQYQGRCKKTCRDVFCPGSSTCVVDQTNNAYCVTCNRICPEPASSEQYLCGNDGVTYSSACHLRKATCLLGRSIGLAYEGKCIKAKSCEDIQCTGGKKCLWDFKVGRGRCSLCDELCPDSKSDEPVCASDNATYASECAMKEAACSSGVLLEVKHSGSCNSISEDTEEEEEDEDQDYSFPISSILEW

[6] = biological target: Fibroblast growth factor 2 (Homo sapiens) (UniProt P09038); test: basic fibroblast growth factor binding to printed compounds – biochemical, small-molecule microarray, 635/667 nm fluorescence, primary screen (AID 1133); conditions: FGF2, fluorescence 635/667, higher = more signal
Sequence of Fibroblast growth factor 2 (Homo sapiens) (P09038 whole entry, looked up): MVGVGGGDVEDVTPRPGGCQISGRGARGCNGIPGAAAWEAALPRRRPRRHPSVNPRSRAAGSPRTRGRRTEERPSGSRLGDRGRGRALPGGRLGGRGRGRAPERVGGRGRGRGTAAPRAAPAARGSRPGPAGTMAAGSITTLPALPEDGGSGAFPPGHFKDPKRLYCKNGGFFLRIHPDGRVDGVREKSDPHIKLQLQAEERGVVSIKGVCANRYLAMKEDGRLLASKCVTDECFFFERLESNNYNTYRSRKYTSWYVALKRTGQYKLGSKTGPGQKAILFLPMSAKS

[7] = JC-1 mitochondrial potential readout, lung cancer cells – cell-based, A549, JC-1 fluorescence, basal, 24 h, 100 nL, profiling panel (AID 1138); conditions: higher = more signal;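 also: A549 lung adenocarcinoma cells under basal conditions with no added stimulus; test concentration not given here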
Lefty1 = Lefty1 protein binding to printed compounds – biochemical, small-molecule microarray, 635/667 nm fluorescence, primary screen (AID 1139); conditions: fluorescence 635/667, higher = more signal
[8] = system: wheat germ agglutinin (Triticum aestivum), Alexa647-labelled; test: Alexa647-WGA lectin binding to printed small molecules – biochemical, small-molecule microarray, 635/667 nm fluorescence, artefact control for SMM control-protein annotation, profiling panel (AID 1140); conditions: WGA-A647 binding, 635 nm fluorescence, higher = more signal;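 also: score merges 667 nm feature emission with signal to noise over triplicate slides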
[9] = biological target: Luciferin 4-monooxygenase (Photinus pyralis) (UniProt P08659); test: inhibition of purified Photinus pyralis luciferase – biochemical, luminescence, purified enzyme, 2006 set, primary screen (AID 1141); conditions: purified firefly luciferase, SteadyGlo luminescence, 30 min; higher = more signal, called active from +8 up or from −8 down;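 also: cell-free assay with purified firefly luciferase at 100 ng per well in PBS; test concentration not given here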
Sequence of Luciferin 4-monooxygenase (Photinus pyralis) (P08659 whole entry, looked up): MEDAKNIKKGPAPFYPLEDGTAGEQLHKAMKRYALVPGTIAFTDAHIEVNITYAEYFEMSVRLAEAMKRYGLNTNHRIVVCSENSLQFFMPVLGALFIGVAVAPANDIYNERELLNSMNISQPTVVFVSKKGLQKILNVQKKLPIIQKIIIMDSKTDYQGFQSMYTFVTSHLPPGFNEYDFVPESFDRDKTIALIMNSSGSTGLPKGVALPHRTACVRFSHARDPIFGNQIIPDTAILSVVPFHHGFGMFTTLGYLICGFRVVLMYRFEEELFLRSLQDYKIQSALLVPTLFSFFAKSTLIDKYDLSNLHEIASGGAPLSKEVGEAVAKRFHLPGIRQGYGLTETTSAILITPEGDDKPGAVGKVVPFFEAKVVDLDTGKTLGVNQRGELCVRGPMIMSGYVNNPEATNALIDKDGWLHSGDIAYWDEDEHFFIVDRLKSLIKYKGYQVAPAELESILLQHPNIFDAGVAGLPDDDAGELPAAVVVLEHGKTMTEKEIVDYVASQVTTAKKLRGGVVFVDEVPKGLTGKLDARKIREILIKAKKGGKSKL

Row | SMILES | composite z-score [1] | composite z-score [2] | composite z-score [3] | composite z-score [4] | composite z-score [5] | composite z-score [6] | z-score [7] | composite z-score (Lefty1) | composite z-score [8] | z-score [9]
1 | C=CC[C@]12N=C(c3ccc(OCCCO)cc3)O[C@H]1c1ccccc1N(CCC)C2=O | 2.3 | 0.917 | 0.685 | 0.488 | 1.46 | 1.35 | 0.948 | 0.613 | 0.954 | -3.66 (inactive)
2 | COc1ccc(CCNC(=O)[C@@H]2c3ccccc3C(=O)N(Cc3cc(F)cc(C(F)(F)F)c3)[C@H]2c2ccc(CO)cc2)cc1 | 0.634 | 0.544 | 0.137 | 0.227 | 1 | 0.409 | 3.34 | -0.192 | 0.871 | -1.13 (inactive)
3 | CCCCC(=C=CC[C@H](O)c1ccccc1OCCO)CCO | 2.08 | 0.118 | 0.0679 | -0.472 | 0.689 | 0.749 | -0.378 | 0.342 | -0.298 | 0.207 (inactive)
4 | O=C1O[C@@H](c2ccccc2)[C@@H](c2ccccc2)N2[C@@H](c3ccccc3OCCO)[C@]3(C(=O)Nc4ccc(C#CC5(O)CCCCCC5)cc43)[C@@H](C(=O)N3CCCCCCC3)[C@H]12 | 2.72 | 1.27 | 4.12 | 0.89 | 1.58 | 0.718 | -1.1 | 1.99 | 1.67 | -0.37 (inactive)
5 | COC(=O)[C@@]1(Cc2ccc(F)cc2)[C@H]2c3cc(C(=O)N4CCCC4)n(CCSCCO)c3C[C@H]2CN1C(=O)c1ccccc1 | 0.163 | 0.767 | 1.11 | 0.982 | -0.16 | -0.79 | 0.281 | -0.973 | 0.679 | 0.5 (inactive)
6 | CCN1C(=O)C2CC(=O)C3C(CN(S(=O)(=O)c4ccc(C)cc4)C3c3ccc(C)cc3)C2C1=O (stereo not given) | 1.98 | 1.18 | 1.09 | -0.38 | -0.238 | -0.315 | 0.0148 | -0.573 | -0.0147 | 0.12 (inactive)
7 | CCOC(=O)C=C1C[C@@H](c2cccc([N+](=O)[O-])c2)O[C@@H](c2cccc([N+](=O)[O-])c2)O1 | 1.1 | 1.11 | 0.867 | 0.871 | 0.669 | 0.715 | 3.03 | 0.279 | 0.697 | 1.31 (inactive)
8 | COCCOC(=O)N1C(=O)[C@@]2(c3cc(C#CCC(C(=O)OC)C(=O)OC)ccc31)[C@H](C(=O)N1CCc3cc(OC)c(OC)cc3C1)[C@H]1C(=O)O[C@H](c3ccccc3)[C@H](c3ccccc3)N1[C@@H]2c1ccccc1OCCO | 0.258 | 1.2 | 0.673 | 0.698 | 1.42 | 1.6 | -1.28 | 1.61 | 0.281 | 0.888 (inactive)
9 | COc1ccc([Si](C)(C)[C@H]2[C@H](CC(=O)N3CCC[C@H]3CO)O[C@@]3(C(=O)N(C)c4ccccc43)[C@@H]2C)cc1 | 1.86 | 0.0098 | -0.0086 | 0.509 | 1.53 | 0.798 | -0.151 | 1.16 | 0.051 | 0.229 (inactive)
10 | CN1C(=O)C2C=CC(C(O)c3cccs3)N(N(c3ccccc3)c3ccccc3)C2C1=O (stereo not given) | 2.34 | 1.08 | 0.663 | 0.954 | 0.569 | -0.469 | 0.7 | 0.169 | 1.06 | -0.697 (inactive)
11 | O=C1OCC=C[C@H]2OC34C=CCN(Cn5nnc6ccccc65)C(=O)[C@H]3N(CCO)C(=O)[C@@H]4[C@@H]12 (stereo not given in full) | 1.68 | -0.696 | -0.619 | -1.41 | -1.32 | -1.46 | -0.546 | -1.17 | -0.944 | 0.0848 (inactive)
12 | CC(C)(C)OC(=O)CC[C@]1(C(N)=O)N=C(c2ccc(OCCCO)cc2)O[C@H]1c1ccccc1N=[N+]=[N-] | 2.8 | 0.977 | 0.178 | 0.746 | 1.2 | 0.38 | -0.12 | -0.512 | 1.1 | -8.33 (active)
13 | C=C(CC1([C@@H](NP(=O)(c2ccccc2)c2ccccc2)[C@H]2C[C@@H]2CCCC)CC1)c1cccc(OC)c1 | 1.18 | 0.811 | 0.751 | 0.269 | 0.43 | -0.7 | 0.959 | -0.739 | 0.344 | 2.59 (inactive)
14 | Cc1ccc(S[C@]2(C(=O)NCc3ccccc3)CC(=O)N(Cc3ccccc3Cl)[C@@H]2c2ccc(CO)cc2)cc1 | 1.29 | -0.561 | -0.0881 | -0.919 | -0.181 | -0.756 | -0.387 | -0.423 | -0.3 | 0.718 (inactive)
15 | CC(C)c1ccc(NN2C(C(O)c3ccccc3)C=CC3C(=O)N(c4ccccc4)C(=O)C32)cc1 (stereo not given) | 0.593 | 1.19 | 0.684 | 1.02 | 0.075 | -0.522 | 0.266 | -0.56 | 1.13 | -2.04 (inactive)
16 | C=CC[C@H](O)c1ccc(O)c2ccccc12 | 1.02 | 0.604 | 0.126 | 0.24 | 1.4 | 1.49 | -0.0561 | 1.26 | 0.742 | -2.47 (inactive)
17 | C=C(COC)C(=O)CC[C@H](OC(C)=O)c1ccc(CO)o1 | 1.59 | -0.805 | -0.451 | 0.0974 | 1.37 | 1.45 | -0.403 | 0.744 | 0.841 | 0.288 (inactive)
18 | COC(=O)C(CC#Cc1ccc2c(c1)[C@]1(C(=O)N2)[C@H](C(=O)NC[C@H](O)c2ccccc2)[C@H]2C(=O)O[C@H](c3ccccc3)[C@H](c3ccccc3)N2[C@@H]1c1ccc(O)cc1)C(=O)OC | -0.716 | -0.0341 | 0.105 | -0.906 | 0.276 | 0.0859 | -1.62 | 0.192 | 0.0123 | -0.168 (inactive)
19 | COc1ccc([Si](C)(C)[C@H]2[C@H](CC(=O)N(CCO)Cc3ccccc3)O[C@@]3(C(=O)N(Cc4ccc(N5C(=O)c6cccc7cccc5c67)cc4)c4ccccc43)[C@@H]2C)cc1 | 0.53 | 0.714 | 0.0253 | 0.624 | 1.17 | 1.06 | -0.701 | 1.2 | 0.59 | -0.354 (inactive)
20 | C=C[C@H](C)[C@@H](OC(=O)Nc1ccc(SC)cc1)c1ccc(OCCO)cc1 | 2.21 | 1.14 | 0.461 | -1.15 | 0.629 | 0.2 | -1.8 | 0.265 | 0.827 | -7.41 (inactive)
21 | [N-]=[N+]=Nc1ccccc1C[C@@]1(C(=O)NCc2ccccc2)N=C(c2ccc(OCCCO)cc2)O[C@@H]1c1ccccc1 | 1.58 | 1.22 | -0.255 | 0.695 | 1.47 | 0.992 | 0.945 | -0.0651 | 0.626 | -1.39 (inactive)
22 | CC(C)C[C@@H]1NC(=O)[C@@H]2C[C@H](C(=O)NCCCCCNC(=O)CS)[C@H](c3ccc(O)cc3)N2C1=O | 2.52 | -0.0315 | 0.322 | 0.0178 | 0.815 | 1.24 | -0.976 | 0.627 | 0.263 | 0.448 (inactive)
23 | COCCOC(=O)N1C(=O)[C@@]2(c3cc(C#CCCO)ccc31)[C@H](C(=O)N1CCN(c3ncccn3)CC1)[C@H]1C(=O)O[C@H](c3ccccc3)[C@H](c3ccccc3)N1[C@@H]2c1ccc(OCCO)cc1 | 1.12 | 1.23 | -0.293 | 0.972 | 1.21 | 1.29 | -1.28 | 0.92 | 1.02 | -0.21 (inactive)
24 | COCCCNC(=O)[C@@]1(c2ccc([N+](=O)[O-])cc2)CC(=O)N(C2CCCCC2)[C@@H]1c1ccc(CO)cc1I | 3.3 | 1.2 | 0.964 | 0.014 | 1.45 | 1.44 | 2.77 | 0.418 | 0.524 | -0.883 (inactive)
25 | COC(=O)C(CC#Cc1ccc2c(c1)[C@]1(C(=O)N2)[C@H](C(N)=O)[C@H]2C(=O)O[C@H](c3ccccc3)[C@H](c3ccccc3)N2[C@@H]1c1ccccc1OCCO)C(=O)OC | 1.25 | 1.22 | 0.474 | 0.591 | 0.917 | 0.535 | -1.05 | 0.607 | 0.775 | -0.638 (inactive)
26 | CC(=O)NCCCC[C@@H]1NC(=O)[C@H]2C[C@@H](C(=O)O)[C@@H](c3cccc(OCCO)c3)N2C1=O | 0.246 | 1.21 | 0.398 | 0.984 | 1.29 | 1.12 | -0.253 | 1.13 | 0.946 | 0.102 (inactive)
27 | Cc1c(NC(=O)/C(C#N)=C/C=C/c2ccc([N+](=O)[O-])cc2)c(=O)n(-c2ccccc2)n1C | 2.04 | 1.18 | -0.0384 | 1.02 | 1.06 | 1.11 | 0.138 | 0.78 | 0.685 | -4.99 (inactive)
28 | CC[C@@H](O[Si](C#C[Si](C(C)C)(C(C)C)C(C)C)(C(C)C)C(C)C)c1cn(Cc2cccc(Cl)c2)nn1 | 0.448 | 0.79 | 0.357 | 0.377 | 0.371 | 0.46 | -0.153 | 0.809 | 0.23 | 0.433 (inactive)
